# Results published in PubChem BioAssay (NCATS).
# Results filed as inconclusive are left out. A call without a number means that no potency is given here. Calls of active or inactive are those of the source. The call rests on the fitted dose curve; in most records, active means well fitted inhibition curve with a large enough effect; inconclusive means small, poorly fitted or top-dose-only effect; inactive means no such curve, though single readings can be large or run the other way.
# Target: Muscarinic acetylcholine receptor M1 (Rattus norvegicus) (UniProt P08482)
# Experiment: qHTS Assay for Antagonists of Acetylcholine Muscarinic M1 Receptor: Kinetic Measurement of Intracellular Calcium Response (AID 943); further: nearly all actives have a fitted effect of over 75% in size
# Conditions: M1-expressing cells, kinetic intracellular calcium fluorescence; series mostly up to 35.3 µM
# From the text: NIH Molecular Libraries Screening Centers Network [MLSCN]
# NIH Chemical Genomics Center [NCGC]
# Acetylcholine muscarinic M1 receptor is a G-protein coupled receptor (GPCR) coupling to the Gq G protein. It is mainly expressed in brain and functionally related to the learning and memory processes. The agonists of this receptor have the potential for the treatment of Alzheimer's disease and cognitive impairments associated with Schizophrenia. Upon an activation of the M1 receptor, phosholipase C (PLC) is activated to produce inositol 1,4,5-trisphosphate (IP3) and diacyl glycerol (DAG) resulting in increase of intracellular free Ca2+ and activation of protein kinase C (PKC). The increase of intracellular calcium can be measured by the fluorescent calcium dyes, Fluo-3 and Fluo-4, using a fluorescence kinetic plate reader.
# We have obtained a M1-CHO cell line transfected with rat acetylcholine M1 receptor and optimized a calcium assay with this cell line for compound screening as a counter-screen assay for other Gq-coupled GPCRs.
# NCGC Assay Protocol Summary:
# The CHO-M1 (CHO-M1) cell line transfected with the rat acetylcholine muscarinic M1 receptor was obtained from ATCC. The cells were maintained in call culture flasks with F12 Kaighn's media (Invitrogen) supplemented with 10 % FBS, 100 units/ml penicillin, 100 ug/ml streptomycin and 250 ug/ml geneticin (Invitrogen) at 37C, 5 % CO2 in a humidified atmosphere. At 90-95 % confluence, the cells were then detached in 15 ml […] % trypsin by 3 minutes incubation at 37C and centrifuged at 1000 RPM to remove the trypsin solution. The resulting cell pellet was resuspended in the cell freezing media containing 10 % DMSO (Invitrogen) at a density of 4 x 10^7 cells/ml. The aliquots of cells at 0.5 - 1 ml per vial were frozen down slowly at 1 degree C/min using a Cryo 1 degree C freezing container in the presence of isopropanol (Nalgene Nunc, Rochster, NY) overnight in a -80C freezer. The frozen cells were then transferred to liquid nitrogen for the storage up to one year.
# The resuspended frozen cells were plated at 3 ul/well with 2000 cells in the black, tissue culture treated, clear bottom 1536-well plates. After overnight incubation at 37C, 5% CO2, 2.5 ul/well no-wash calcium dye (containing Fluo-4, BD Biosciences) were loaded and incubated at 37C, 5 % CO2 for 1 hour followed by a 10 min incubation with 20 nl compound in DMSO solution. The assay plates were then placed onto the kinetic fluorescence plate reader (FDSS-7000, Hamamatsu) for a measurement of the kinetic changes in intracellular free calcium. The basal fluorescence signal was measured for 6 times at 1 Hz followed by an addition of 1 ul of carbachol and continued 4 min measurement. The results were calculated as the maximal signal (peak) divided by the minimal signal (basal).
# 1536-well assay protocol:
# (1) 3 ul/well containing 2000 M1-CHO cells in 1536 tissue culture treated black/clear bottom plate
# (3) Add 1ul/well calcium dye (from no-wash calcium dye kit, BD Biosciences) containing […]
# (4) Incubate 1 hour at 37C with 5% CO2
# (5) Add 20 nl compound diluted in DMSO
# (6) Incubate 10 minutes at the room temp
# (7) Place the plate in FDSS-7000 instrument (Ex = 480 nm and […])
# #- read the assay plate 6 times at 1 Hz for basal signal
# #- add 1 ul/well EC80 carbachol (100 nM final)
# #- continuously read the assay plate for 4 min at 1 Hz
# Keywords: acetylcholine muscarinic M1 receptor, calcium kinetic assay, Fluo-4, high throughput screening, MLSMR, MLSCN, NIH Roadmap, qHTS and NCGC
# Potency means the concentration at half of the fitted maximal effect.
# Sequence of Muscarinic acetylcholine receptor M1 (Rattus norvegicus) (P08482 whole entry, looked up): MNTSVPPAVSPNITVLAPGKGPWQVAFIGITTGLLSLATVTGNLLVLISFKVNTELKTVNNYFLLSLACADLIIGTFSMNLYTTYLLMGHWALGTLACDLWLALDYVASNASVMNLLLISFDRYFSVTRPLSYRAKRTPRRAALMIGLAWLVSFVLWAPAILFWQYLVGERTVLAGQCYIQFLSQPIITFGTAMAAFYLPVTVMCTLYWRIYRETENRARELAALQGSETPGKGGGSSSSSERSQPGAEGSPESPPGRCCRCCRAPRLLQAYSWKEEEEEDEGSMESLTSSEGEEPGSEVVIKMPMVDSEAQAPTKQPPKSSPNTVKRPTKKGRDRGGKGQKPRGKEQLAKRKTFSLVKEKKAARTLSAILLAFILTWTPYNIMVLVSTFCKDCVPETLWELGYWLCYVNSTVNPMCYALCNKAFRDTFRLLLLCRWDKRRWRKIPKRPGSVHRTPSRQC
row,Structure (SMILES),Potency
1,N[C@@H](CS(=O)O)C(=O)O,inactive
2,O=C(O)Cc1ccc(O)c(O)c1,inactive
3,CCCn1c(=O)c2[nH]c(-c3ccc(S(=O)(=O)O)cc3)nc2n(CCC)c1=O,inactive
4,O=C(O)C1=CCCNC1,inactive
5,N=C(N)c1ccccc1,inactive
6,CN1CCN(c2nc3cc(C(F)(F)F)ccc3n3cccc23)CC1,inactive
7,CCC(=O)N1CCN(C(=O)c2ccccc2)CC1,inactive
8,Cc1cccc(C(=O)NCN2CCN(c3ccccc3C#N)CC2)c1,inactive
9,COc1cc(/C=C(\C#N)C(=O)c2ccc(O)c(O)c2)cc(I)c1O,inactive
10,C#CCn1c(=O)c2c(ncn2C)n(C)c1=O,inactive
11,N#CC(C#N)=C(N)/C(C#N)=C/c1ccc(O)cc1,inactive
12,NCCS(=O)O,inactive
13,O=c1[nH]ccc2c(O)cccc12,inactive
14,CC(C)Cn1c(=O)n(C)c(=O)c2[nH]cnc21,inactive
15,N[C@H](C(=O)O)[C@H](O)C(=O)O,inactive
16,Cc1nc(N=Nc2ccc(C(=O)O)cc2)c(COP(=O)(O)O)c(C=O)c1O,inactive
17,CC(C)(CO)Cc1cc(C(C)(C)C)c(O)c(C(C)(C)C)c1,inactive
18,O=c1onc2n1-c1cc(Br)ccc1OC2,inactive
19,Cn1ccnc1,inactive
20,N#C/C(=C\c1ccc(O)c(O)c1)C(=O)NCCc1ccccc1,inactive

row,Structure (SMILES),Potency
1,Oc1ccc(Cn2cc[nH]c2=S)cc1,inactive
2,CNCCNS(=O)(=O)c1cccc2cnccc12,inactive
3,O=C(O)C1=CCNCC1,inactive
4,N=C(N)SCCc1cnc[nH]1,inactive
5,O=C(O)Cc1c[nH]c2ccc(O)cc12,inactive
6,Nc1ncnc2c1ncn2C1CCCC1,inactive
7,NC/C=C\C(=O)O,inactive
8,CCn1c(=O)[nH]c2cc(Cl)c(Cl)cc21,inactive
9,NCCCCN=C(N)N,inactive
10,COc1ccc2c(c1)c(CC(=O)O)c(C)n2Cc1ccc(Cl)cc1,inactive
11,O=C(O)C1=CC(=C(c2ccc(O)c(C(=O)O)c2)c2ccc(O)c(C(=O)O)c2)C=CC1=O,inactive
12,O=c1cc(-c2ccccc2)[nH]c2nc(Cl)ccc12,inactive
13,NCCCCN,inactive
14,NC(=O)CNCCC(c1ccccc1)c1ccccc1,inactive
15,CCCc1c(-c2ccc(O)cc2)nn(-c2ccc(O)cc2)c1-c1ccc(O)cc1,inactive
16,O=C(N[C@@H](Cc1ccccc1)C(=O)CCl)OCc1ccccc1,inactive
17,NOCC(=O)O,inactive
18,O=c1[nH]c(=O)c2nc3ccccc3nc2[nH]1,inactive
19,CC(N)=O,inactive
20,CCCCCCCCCCCCCCC[C@H](O)[C@H](N)CO,8.91 µM (active)
